A selection: hits, their analogues and other compounds. The true share with any hit is near 7%.
JMJD2A Tudor = qHTS Assay for Inhibitors of JMJD2A-Tudor Domain; AID 504339, 2011; AlphaScreen JMJD2A-Tudor / H3K4me3 peptide binding; Lysine-specific demethylase 4A (Homo sapiens), O75164; actives 4.4% (n = 390,000); Potency, µM (doses to about 114 µM), for inactives: top-dose activity change, negative = inhibition, actives largely listed as inhibitors; further: potency means the concentration at half of the fitted maximal effect; on the % scale 0 is the no-effect control and ±100 the full control effect; nearly all actives have a fitted effect of over 50% in size
PI5P4K alpha inh = qHTS for Inhibitors of phosphatidylinositol 5-phosphate 4-kinase (PI5P4K); actives 1.2% (n = 330,000); Phosphatidylinositol 5-phosphate 4-kinase type-2 alpha (Homo sapiens), P48426; PI5P4Kalpha enzyme, ADP-Glo luminescence, 60 min; hits give low values; max response, %; AID 652105, 2013; active means max response of -50% or lower; inconclusive means between -30% and -50%; inactive means -30% or higher; further: value at the top dose of about 77 µM; on the % scale 0 is the no-effect control and ±100 the full control effect
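Compounds were pin-transferred onto PI5P4Kalpha and substrate in HEPES pH 7.4 buffer with EGTA, CHAPS and 5% DMSO. ATP (5 microM final) started the reaction, which ran 60 minutes at room temperature before ADP-Glo detection.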
BAZ2B block = qHTS Assay for Inhibitors of BAZ2B | Bromodomain adjacent to zinc finger domain protein 2B (Homo sapiens), Q9UIF8 | Potency, µM (doses to about 114 µM), without a hit: at the highest dose activity change, negative = inhibition, usual class: inhibitors | AlphaScreen BAZ2B-H3K14Ac peptide displacement | actives 4.4% (n = 360,000); further: potency means the concentration at half of the fitted maximal effect; on the % scale 0 is the no-effect control and ±100 the full control effect; nearly all actives have a fitted effect of over 60% in size
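Multi-concentration screen (max 110 uM) measuring displacement of acetylated histone H3 peptide from BAZ2B by AlphaScreen, using 50 nM protein, 50 nM peptide and 10 ug/mL streptavidin donor plus Ni-chelate acceptor beads.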
HP1b chromo inh = HTS for Inhibitors of HP1-beta Chromodomain Interactions with Methylated Histone Tails; Chromobox protein homolog 1 (Homo sapiens), P83916; AlphaScreen HP1-beta / biotin-H3K9me3 peptide binding; AID 540317, 2011; Potency, µM (titrated, usually from 114 µM), for the others: at the highest dose activity change, negative = inhibition, usual class: inhibitors; actives 0.56% (n = 390,000); further: potency means the concentration at half of the fitted maximal effect; nearly all actives have a fitted effect of over 70% in size
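HP1-beta protein (50 nM final) preincubated 30 min at room temperature with biotinylated H3(1-18)K9me3 peptide (50 nM) in PBS pH 7.4, 0.01% Tween-20, then compound added for 30 min. AlphaScreen streptavidin donor/nickel chelate acceptor beads (10 ug/mL final), 30 min dark, luminescence read.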
KAT2A inh = qHTS Assay for Inhibitors of GCN5L2; AID 504327, 2011; Histone acetyltransferase KAT2A (Homo sapiens), Q92830; actives 0.21% (n = 390,000); GCN5L2 HAT assay, ThioGlo1 CoA-SH fluorescence; Potency, µM (top dose mostly 58.9 µM), without a hit: top-dose activity change, negative = inhibition, hits mostly inhibitors; further: potency means the concentration at half of the fitted maximal effect; on the % scale 0 is the no-effect control and ±100 the full control effect
Target sequence (Q92830 whole entry, looked up): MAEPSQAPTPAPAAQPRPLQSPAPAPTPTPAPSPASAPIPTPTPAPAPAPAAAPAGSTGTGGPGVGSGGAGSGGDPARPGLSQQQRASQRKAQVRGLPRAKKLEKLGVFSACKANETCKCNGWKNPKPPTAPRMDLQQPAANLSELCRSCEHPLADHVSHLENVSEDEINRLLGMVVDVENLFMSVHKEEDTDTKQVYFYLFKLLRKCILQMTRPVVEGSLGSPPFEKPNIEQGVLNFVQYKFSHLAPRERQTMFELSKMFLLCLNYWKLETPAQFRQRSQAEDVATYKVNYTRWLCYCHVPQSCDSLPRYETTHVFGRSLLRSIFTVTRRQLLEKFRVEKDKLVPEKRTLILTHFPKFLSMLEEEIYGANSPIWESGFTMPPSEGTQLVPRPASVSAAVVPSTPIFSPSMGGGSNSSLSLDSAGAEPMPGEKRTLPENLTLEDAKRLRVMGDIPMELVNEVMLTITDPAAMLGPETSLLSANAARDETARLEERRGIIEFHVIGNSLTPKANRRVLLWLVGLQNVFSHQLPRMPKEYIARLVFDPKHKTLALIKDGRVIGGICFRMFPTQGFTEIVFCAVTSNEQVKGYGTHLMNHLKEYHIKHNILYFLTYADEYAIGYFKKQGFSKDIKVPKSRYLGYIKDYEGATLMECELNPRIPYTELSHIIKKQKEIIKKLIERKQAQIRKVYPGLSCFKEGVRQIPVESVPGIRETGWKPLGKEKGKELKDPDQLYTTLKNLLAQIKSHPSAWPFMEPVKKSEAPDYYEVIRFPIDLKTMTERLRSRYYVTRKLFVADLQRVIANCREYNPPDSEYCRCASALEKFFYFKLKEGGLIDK
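Titration-based screen in which CoA formation is detected via maleimide probe ThioGlo1 (50uM) turning fluorescent on thiol reaction; substrates H3(1-25) 75uM and acetyl-CoA 70uM, GCN5L2 20nM, 20 min incubation at room temperature.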
PLK1 PBD inh = qHTS for Inhibitors of PLK1-PDB (polo-like kinase 1 - polo-box domain): Primary Screen; Plk1 PBD binding of FITC phosphopeptide, fluorescence polarization; Potency, µM, inactives show max response, negative = inhibition, most hits filed as inhibitors; actives 2.8% (n = 360,000); further: potency means the concentration at half of the fitted maximal effect; series mostly up to about 57 µM; on the % scale 0 is the no-effect control and ±100 the full control effect; nearly all actives have a fitted effect of over 65% in size
An asterisk follows results filed as active; u = inconclusive; x = no result shown; [ ] = another dose, or the depositor's remark. Unless noted, the call rests on the fitted dose curve; in most records, active means well fitted curve in the direction sought with a large enough effect; inconclusive means small, poorly fitted or top-dose-only effect, or another doubt; inactive means no such curve, though single readings can be large; an effect the other way counts as inactive or inconclusive.

SMILES	JMJD2A Tudor	PI5P4K alpha inh	BAZ2B block	HP1b chromo inh	KAT2A inh	PLK1 PBD inh
O=[N+]([O-])c1ccc(Sc2cccc3cccnc23)c([N+](=O)[O-])c1	-7%	-1	-3%	32%	-1%	6.7µM*
Cc1c(C(=O)N(Cc2ccc(N(C)C)cc2)CC2CCCO2)oc2ccc(Cl)cc12 (stereo unspecified)	13µM*	x	10µM*	u	-14%	x
COC(=O)c1c(NC(=O)COC(=O)c2ccc(NC(=O)CC#N)cc2)sc2c1CCCCC2	45µM*	-62*	45µM*	-17%	21%	-14%
O=C(CCC(=O)N(CC(=O)NC1CCCCC1)CC1CCCO1)Nc1nccs1 (stereo unspecified)	-13%	-8	-4%	-25%	-7%	27µM*
CCOc1ccc(CCNC(=O)CCSCc2cccc(Cl)c2)cc1OCC	-21%	x	3%	29%	-2%	x
O=C(CSc1nccc(=O)[nH]1)N1N=C2/C(=C/c3ccco3)CCCC2C1c1ccco1 (stereo unspecified)	45µM*	-58*	x	u	u	-17%
COc1ccc(CCNC(=O)c2coc3ccccc3c2=O)cc1	-21%	-2	-32%	5%	-6%	1%
COc1ccc(C(=O)N2CCN(c3cccc(Cl)c3)CC2)cc1	-15%	-3	-4%	38%	-2%	-7%
O=C(NCc1n[nH]c(=S)n1-c1ccc(Cl)c(Cl)c1)c1ccco1	50µM*	-5	-8%	18%	2%	-19%
CC1CCN(CCCCOc2ccc([N+](=O)[O-])cc2)CC1	79µM*	1	-33%	5%	-1%	-4%
O=S(=O)(N/N=C\c1c(F)cccc1Cl)c1ccc(Cl)cc1	-15%	0	2%	49%	-25%	15µM*
CC(C)(C)C(=O)NCCn1ccc2ccccc21	-15%	8	6%	24%	-2%	5%
CNc1sc(C(=O)c2ccc(F)cc2)c(N)c1-c1nc2ccccc2s1	u	x	50µM*	-29%	0%	21µM*
Clc1ccc(SCCn2ccnc2)cc1	3.5µM*	-4	56µM*	u	-6%	-8%
COc1cccc(-n2ccnc2SCC(=O)Nc2ccccc2F)c1	u	1	25µM*	u	-3%	-8%
CC1=CC(=O)C(C(C)C)=C/C1=N\OC(=O)c1cccc2nc(C)oc12	-20%	7	5%	17%	24%	-29%
CCCc1cc(C(=O)Nc2ccc(C(=O)c3ccc(C)cc3)cc2)n(C)n1	-16%	4	-1%	44%	u	-4%
CSc1nnc(NC(=O)c2cc(=O)c3cc(C)c(C)cc3o2)s1	7%	x	-18%	40%	-1%	x
CC1CCCN(C2=C(NS(=O)(=O)c3ccc(Cl)cc3)C(=O)c3ccccc3C2=O)C1 (stereo unspecified)	8.9µM*	1	5µM*	6.3µM*	-8%	u
COc1ccc(OC)c2sc(N3CCN(C(=O)c4ccc5c(c4)CCCC5)CC3)nc12	u	x	40µM*	u	-1%	x
c1ccc(CCNc2ncnc3nc[nH]c23)cc1	-16%	u	-15%	35%	-5%	2%
O=C(O)c1ccccc1CSC1=NCCS1	5%	-10	-24%	4%	-2%	17µM*
